Assay results as given in PubChem BioAssay AID1851 (National Center for Advancing Translational Sciences (NCATS), 2009).
In all, about 16,000 compounds went through this assay and about 5,700 (36%) were called active. Not shown: some 24% with an inconclusive outcome. Calls follow the shape of the dose curve; as a rule, active = well fitted curve in the direction sought with a large enough effect; inconclusive = small, poorly fitted or top-dose-only effect, or effect the other way; inactive = no such curve, though single readings can be large or run the other way. This is one part of the list.

What follows are compounds tested against Cytochrome P450 1A2 (Homo sapiens) (UniProt P05177) (assay: Cytochrome panel assay with activity outcomes). Settings: recombinant CYP, pro-luciferin dealkylation, luminescence, p450-cyp1a2; series mostly up to 57.1 µM; activity, negative = inhibition: at the top concentration.
Sequence of Cytochrome P450 1A2 (Homo sapiens) (P05177 whole entry, looked up): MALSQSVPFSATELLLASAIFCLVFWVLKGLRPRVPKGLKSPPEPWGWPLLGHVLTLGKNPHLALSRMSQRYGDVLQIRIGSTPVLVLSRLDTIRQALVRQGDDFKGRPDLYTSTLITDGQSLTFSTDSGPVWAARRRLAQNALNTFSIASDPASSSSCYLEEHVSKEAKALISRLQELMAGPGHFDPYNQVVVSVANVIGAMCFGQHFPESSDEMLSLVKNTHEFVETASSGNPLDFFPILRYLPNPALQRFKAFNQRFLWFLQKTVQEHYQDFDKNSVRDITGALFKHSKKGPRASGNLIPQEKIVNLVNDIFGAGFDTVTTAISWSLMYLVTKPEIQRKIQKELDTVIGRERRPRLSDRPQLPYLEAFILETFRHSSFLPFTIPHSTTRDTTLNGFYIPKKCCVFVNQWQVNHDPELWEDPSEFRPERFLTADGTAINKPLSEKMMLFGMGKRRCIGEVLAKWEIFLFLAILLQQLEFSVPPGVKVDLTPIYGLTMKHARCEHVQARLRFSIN
% is scaled to controls: 0 for no effect and ±100 for the full control effect.

Row | SMILES | activity, negative = inhibition | AC50
1 | Cc1ncc([N+](=O)[O-])n1CC(=O)NCc1ccccc1 | -24% (inactive) | –
2 | Cc1cc(C)c(C#N)c(OCC(=O)c2ccc(Br)cc2)n1 | – | 1.26 µM (active)
3 | O=S(Cc1cc(Oc2ccccc2)nc(-c2ccccc2)n1)c1ccccc1 (stereo not drawn) | – | 2.82 µM (active)
4 | O=[N+]([O-])c1cccc(/C=N/Nc2cc(Cl)nc(-c3ccccc3)n2)c1 | – | 1.26 µM (active)
5 | C[C@@H]1/C=C\CC(=O)OC[C@H](C)C(=O)N[C@@H](Cc2ccccc2)C(=O)OC1 | -0.511% [at 11.4 µM] (inactive) | –
6 | CCOC(=O)CSc1n[nH]c(NC(=O)c2cccc(C(F)(F)F)c2)n1 | – | 3.16 µM (active)
7 | N=C(N)SCC(=O)O | -10.2% [at 2.29 µM] (inactive) | –
8 | COc1ccc2[nH]cc(CCNc3ncncc3-c3ccccc3CN(C)C)c2c1 | – | 20 µM (active)
9 | Cn1c(-c2sccc2OCc2ccccc2)n[nH]c1=S | – | 0.355 µM (active)
10 | Cc1cccc(NC2=NC(=S)N(c3ccc(C(=O)O)cc3)C23CCCCC3)c1 | -0.631% (inactive) | –
11 | O=C(O)C[C@H](Cc1ccccc1Cl)C(=O)O | -17.6% [at 11.4 µM] (inactive) | –
12 | O=C(Nc1ccccc1N1CCOCC1)c1ccc([N+](=O)[O-])cc1 | -29.5% (inactive) | –
13 | O=C1NC(c2ccccc2)=NC1(NS(=O)(=O)c1ccccc1)C(F)(F)F (stereo not drawn) | -28% (inactive) | –
14 | Cn1cccc1C(=O)N1CCC2(CCCN(Cc3ccccc3)C2)CC1 | -2.19% (inactive) | –
15 | Cc1cc(N2CCOCC2)nc(SCc2ccc(Cl)cc2Cl)n1 | – | 2.51 µM (active)
16 | CC(C)NC(=O)c1ccc2c(=O)n(Cc3ccco3)c(=S)[nH]c2c1 | – | 15.8 µM (active)
17 | O=C(Cc1cccs1)N1CCC(c2nc3c(nnn3Cc3ccccc3Cl)c(=O)[nH]2)CC1 | – | 6.31 µM (active)
18 | COc1ccc([N+](=O)[O-])cc1NC(=O)CC(C)c1ccccc1 (stereo not drawn) | – | 5.01 µM (active)
19 | CC(C)CN1CCCC2(CCN(S(=O)(=O)c3ccccc3)CC2)C1 | 3.46% (inactive) | –
20 | CC(C)NC(=O)N1CCCC2(CCN(S(=O)(=O)c3ccccc3)CC2)C1 | -2.13% (inactive) | –
21 | c1csc(CNCCCN2CCOCC2)c1 | -8.37% (inactive) | –
22 | Cc1c(CCO)c(=O)n(C)n1C(=O)c1ccc(F)cc1 | 12.2% (inactive) | –
23 | S=C(Nc1ccccc1)Nc1ccc(OCc2ccccc2)cc1 | – | 5.62 µM (active)
24 | CN(C)/C=N/c1ncc(C(=O)c2ccc3ccccc3c2)s1 | – | 2.51 µM (active)

Row | SMILES | activity, negative = inhibition | AC50
25 | O[C@@H](C1=C/C(=C\c2ccncc2)c2ccccc21)c1ccncc1 | – | 0.1 µM (active)
26 | Cc1ccccc1-c1cc(N(C)C)ncn1 | – | 2 µM (active)
27 | COc1cc(NC(=O)Cc2c(C(=O)O)[nH]c3ccccc23)cc(OC)c1OC | -4.11% (inactive) | –
28 | Cc1nc(NS(=O)(=O)c2ccccc2C)c2c3c(sc2n1)CCC3 | – | 3.16 µM (active)
29 | CCn1c(SCC(=O)NC2CCCCC2)nnc1-c1cc2cccc(OC)c2o1 | – | 8.91 µM (active)
30 | CCN1C(=O)[C@H]2[C@H]3[C@H](O)[C@H](O)C/C(=N/OCC(C)C)[C@H]3CC[C@@H]2C1=O | -1.29% [at 11.4 µM] (inactive) | –
31 | Cn1c(=O)c2c(nc(N/N=C\c3ccccc3C(=O)O)n2C)n(C)c1=O | 5.78% [at 11.4 µM] (inactive) | –
32 | CCn1c(SCC(=O)NC(=O)NCc2ccco2)nnc1-c1cccs1 | -19.9% (inactive) | –
33 | CCNc1ncc2nc(-c3ccc(F)cc3)c(=O)n(C[C@H]3CCCO3)c2n1 | – | 1.26 µM (active)
34 | COc1cccc([C@@H]2Oc3ccc(OC)cc3/C(=N/O[C@@H](C)c3cn([C@H]4COC[C@H]4O)nn3)[C@@H]2O)c1 | 8.26% [at 11.4 µM] (inactive) | –
35 | COC(=O)[C@@]1(Cc2ccc(F)cc2)[C@H]2c3cc(C(=O)N(C)C)n(Cc4ccc(C(F)(F)F)nc4)c3C[C@H]2CN1C(=O)c1ccccc1 | -10.8% (inactive) | –
36 | Cn1c(CCN2CCCCC2)nc2cc([N+](=O)[O-])ccc21 | -14.1% (inactive) | –
37 | COc1ccc(C(=O)NCc2ccc(-c3nc4ccccc4s3)cc2)cc1 | – | 3.16 µM (active)
38 | CCCn1nc2cc(C(=O)NC3CCCc4ccccc43)ccc2c1OCC (stereo not drawn) | -25.1% (inactive) | –
39 | COc1ccc(O[C@H]2C=C[C@@H](c3ccccc3)O[C@H]2CO/N=C2/[C@H]3O[C@@H]3[C@@H](O)[C@H]3[C@H]2CCn2c(=O)n(-c4ccccc4)c(=O)n23)cc1 | 12.3% [at 11.4 µM] (inactive) | –
40 | CCCc1nnc(NC(=O)Cn2cnc3ccccc3c2=O)s1 | -10.1% (inactive) | –
41 | Cc1cccc(OCCCC(=O)Nc2ccc(N3CCCCC3)cc2)c1 | -15.4% (inactive) | –
42 | Fc1ccc(Cn2c(SCc3ccc(F)c(C(F)(F)F)c3)nnc2C(F)(F)F)cc1 | -29.4% (inactive) | –
43 | Cc1cccc(OCCn2c(-c3ccco3)nc3ccccc32)c1 | – | 1.58 µM (active)
44 | CC1(C)C2([N+](=O)[O-])CN3CC1([N+](=O)[O-])CN(C2)C3c1ccccc1 (stereo not drawn) | 15.2% (inactive) | –
45 | O=C(OCCNC(=O)c1ccc2ccccc2n1)c1ccc(F)cc1 | – | 1.12 µM (active)
46 | CN(C)Cc1ccccc1-c1ccc2ncnc(NC3CCNCC3)c2c1 | -9.16% (inactive) | –
47 | Cc1nc(SC2CC(=O)N(c3ccc([N+](=O)[O-])cc3)C2=O)nc2c1CCCC2 (stereo not drawn) | 22.7% (inactive) | –
48 | COc1cccc(CNc2ccc(F)c(Cl)c2)c1O | -22.8% (inactive) | –
